# Compound activity: PubChem BioAssay, National Center for Advancing Translational Sciences (NCATS)
# An excerpt weighted towards active compounds, which were near 19% of everything screened.
# HepG2 tox = HepG2 cytotoxicity, counter-screen for TGF-b inhibitors. HepG2 CAGA-GFP viability, ATP luminescence, 18 h. Potency, µM (doses to about 46.1 µM), for the others: at the top dose activity change, negative = cytotoxicity, most hits filed as cytotoxic. 410,000 compounds, 0.76% hits; note: potency is the fitted concentration of half-maximal effect
#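 HepG2 CAGA-GFP cells (1000/well, DMEM with 1% FBS) received compound, then TGF-beta at 500 pg/mL final, and were incubated 18 hours at 37 degrees C. Viability was read by CellTiter-Glo luminescence. Media-only wells were set as complete cell-killing and DMSO as no toxicity.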
# TDP1 block = inhibitors of human tyrosyl-DNA phosphodiesterase TDP1. Q9NUW8. recombinant TDP1, AlphaScreen DNA substrate cleavage. Potency, µM (series often up to 130 µM), without a hit: at the top dose activity change, negative = inhibition, usual class: inhibitors. 350,000 compounds, 0.28% hits. AID 485290; note: potency is the fitted concentration of half-maximal effect; % is set by controls: 0 for no effect and ±100 for the full control effect; nearly all actives have a fitted effect of over 40% in size
# Target sequence (Q9NUW8 whole entry, looked up): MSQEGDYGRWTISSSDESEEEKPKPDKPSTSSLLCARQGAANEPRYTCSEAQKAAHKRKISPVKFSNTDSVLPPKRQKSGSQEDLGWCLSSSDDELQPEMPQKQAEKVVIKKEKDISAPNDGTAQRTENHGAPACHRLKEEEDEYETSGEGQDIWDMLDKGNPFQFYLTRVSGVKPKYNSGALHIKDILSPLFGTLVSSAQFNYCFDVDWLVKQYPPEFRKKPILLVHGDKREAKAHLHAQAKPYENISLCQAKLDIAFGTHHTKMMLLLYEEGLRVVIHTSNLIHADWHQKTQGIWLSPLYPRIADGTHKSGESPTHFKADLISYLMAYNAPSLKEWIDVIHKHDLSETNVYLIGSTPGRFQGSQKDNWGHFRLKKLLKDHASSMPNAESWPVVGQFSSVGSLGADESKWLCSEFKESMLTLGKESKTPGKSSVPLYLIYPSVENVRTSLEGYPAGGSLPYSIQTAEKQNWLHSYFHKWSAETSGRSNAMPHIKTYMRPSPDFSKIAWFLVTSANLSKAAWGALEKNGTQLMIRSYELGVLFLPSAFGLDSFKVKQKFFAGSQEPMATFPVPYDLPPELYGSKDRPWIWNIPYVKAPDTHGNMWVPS
#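 Here, a 5' biotin and 3' phosphotyrosine-FITC DNA oligonucleotide reports Tdp1 activity: intact substrate bridges AlphaScreen beads, while cleavage leaves a 3' phosphate and drops signal. All incubations at room temperature.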
# TGFb SMAD3 inh = inhibitors of TGF-b signaling. HepG2 CAGA-GFP TGF-b/SMAD3 reporter, GFP fluorescence, 18 h; TGF-beta stimulated, 500 pg/mL final. Potency, µM (highest dose often 46.1 µM), for inactives: top-dose activity, negative = inhibition, hits mostly inhibitors. 410,000 compounds, 1.2% hits. AID 588855; note: potency is the fitted concentration of half-maximal effect; % is set by controls: 0 for no effect and ±100 for the full control effect; nearly all actives have a fitted effect of over 65% in size
#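 TGF-beta reporter screen: HEPG2 CAGA-GFP, 1% FBS, 500 pg/mL TGF-beta final, 18 h; per-cell GFP summed per well; curves fitted and categorized by class.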
# IL1B secr inh = blocks inflammasome-driven IL-1 beta release. THP-1 LPS/ATP IL-1B secretion, AlphaLISA, 16 h; stronger effect = lower value. activity change, % at 57.5 µM. 360,000 compounds, 4.7% hits; in the data active = activity change below about -50%; inconclusive = mostly about -30% to -49%; note: % is set by controls: 0 for no effect and ±100 for the full control effect
#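 Secreted IL-1B measured by AlphaLISA bead assay after 16 h compound exposure of THP-1 cells; compounds (final up to 57.5 uM) added 1 h before LPS (250 ng/mL) and ATP (1.25 mM) stimulation; lower signal means less secretion.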
# TDP1 cell noCPT = qHTS for Inhibitors of human tyrosyl-DNA phosphodiesterase 1 (TDP1): qHTS in cells in absence of CPT; DT40 Tdp1-/- hTDP1 cells, no CPT, ATP luminescence, 48 h; Potency, µM (titrated, usually from 46.2 µM), for inactives: at the top dose activity change, negative = growth inhibition, most hits filed as inhibitors; AID 686978, 2013; 420,000 compounds, 15% hits; note: potency is the fitted concentration of half-maximal effect; % is set by controls: 0 for no effect and ±100 for the full control effect; nearly all actives have a fitted effect of over 55% in size
#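 Cells were dispensed at 400 per well, compounds added by pin tool, plates incubated ≥48 hr at 37 °C, then CellTiter-Glo added for 30 min at room temperature before luminescence reading. Line: DT40 Tdp1-/- complemented with hTDP1; camptothecin omitted.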
# TDP1 cell CPT = growth inhibition of DT40 Tdp1-/-;hTDP1 cells with camptothecin (screen for TDP1 inhibitors); chicken DT40 Tdp1-/-;hTDP1 cells + 20 nM CPT, ATP luminescence, 48 h; Potency, µM (highest dose often 46.2 µM), inactives show top-dose activity change, negative = growth inhibition, actives largely listed as inhibitors; 420,000 compounds, 12% hits; note: potency is the fitted concentration of half-maximal effect; % is set by controls: 0 for no effect and ±100 for the full control effect; nearly all actives have a fitted effect of over 55% in size
#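 Chicken DT40 Tdp1-/- cells complemented with human TDP1, 400 cells/well, exposed to compounds plus 20 nM camptothecin for at least 48 h at 37 C; viability read as ATP content by CellTiter-Glo luminescence.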
# The depositor's hits bear a star; ? = inconclusive; / = not tested or not shown; [ ] = dose if it differs, or a comment. Unless noted, calls come from the whole dose curve; as a rule, active = well fitted curve in the direction sought with a large enough effect; inconclusive = small, poorly fitted or top-dose-only effect, or another doubt; inactive = no such curve, though single readings can be large; an effect the other way counts as inactive or inconclusive.
SMILES,HepG2 tox,TDP1 block,TGFb SMAD3 inh,IL1B secr inh,TDP1 cell noCPT,TDP1 cell CPT
COC(=O)c1ccc2c(=O)[nH]c(CCl)nc2c1,-8%,5%,-25%,-97*,15µM*,12µM*
CC1CCN(S(=O)(=O)c2cccc(-c3cn4cc(Cl)ccc4n3)c2)CC1,6%,5%,0%,4,23µM*,?
COc1ccccc1NC(=O)N(Cc1cccs1)Cc1cc2cc3c(cc2[nH]c1=O)OCO3,0%,3%,-58%,8,16µM*,?
COc1ccc(C(=O)NCCn2cc(SCC(=O)N3CCOCC3)c3ccccc32)cc1,-1%,-1%,16%,3,-29%,-25%
CN(C)CC(=O)N1c2ccccc2Sc2ccc(Cl)cc21,-13%,5%,1%,-12,-15%,-20%
COc1ccccc1Cc1nc2ccccc2nc1SCC(=O)N1CCN(c2ccccc2)CC1,7%,0%,25%,/,23µM*,21µM*
Cc1cccc([C@H]2[C@@H]3C=CCC[C@@]3(C)C(=O)N2Cc2ccccc2)c1,/,3%,/,/,/,/
Cc1csc2nc(O)c(C(=O)NCc3ccc4c(c3)OCO4)c(=O)n12,-12%,-3%,-5%,0,23µM*,?
COc1cccc(NC(=O)Cn2c(=O)n(CCCCC(=O)NCc3ccc4c(c3)OCO4)c(=O)c3ccccc32)c1,-49%,-1%,-5%,/,?,?
COC(=O)c1ccc(C2C(Oc3ccccc3)C(=O)N2CCc2ccc(F)cc2)cc1 (configuration not stated),-10%,2%,2%,-7,?,?
Cn1c(O)c(N=NC(=O)c2cc(-c3cccs3)nc3ccccc23)c2ccccc21,-11%,8%,?,15,?,?
CCCOc1cccc(C(=O)Nc2cccc(-c3nc4ncccc4o3)c2C)c1,3%,8%,5%,/,/,/
COC(=O)[C@]1(CC(C)C)N[C@H](c2ccc(-c3ccc(F)cc3)cc2)[C@@H]2C(=O)N(C)C(=O)[C@@H]21,-21%,-3%,0%,-23,?,18µM*
COc1cccc(-c2cc(NC=O)c3ncc(-c4cc(OC)c(OC)c(OC)c4)n3c2)c1,-9%,/,?,106,0.58µM*,0.52µM*
COc1ccc(OCC(=O)NNC(=O)c2ccccc2OCc2c(C)noc2C)cc1,-7%,3%,-1%,23,-17%,-3%
CCN(CC)c1ccc(/C=C/c2sc3ccccc3[n+]2CCCCI)cc1,-54%,/,13µM*,/,0.45µM*,0.63µM*
CCOC(=O)C1=C(C)N(C)C(C)=C(C(=O)OCC)C1c1ccsc1,12%,-4%,?,-15,15µM*,?
O=C(Nc1sc2c(c1C(=O)NCc1ccccc1)CCCC2)c1cc(=O)c2ccccc2o1,9%,2%,3%,/,?,-1%
NNc1nc2c(-c3ccc(F)cc3)nnn2c2ccccc12,-15%,0%,-16%,-11,12µM*,10µM*
c1ccc(CSC2=NNC(c3ccccn3)S2)cc1 (configuration not stated),-20%,/,?,85,0.16µM*,0.0058µM*
CCC1Oc2ccccc2N(CC(=O)NCCC2=CCCCC2)C1=O (configuration not stated),-6%,1%,-22%,-17,26µM*,16µM*
CCOC(=O)C1CCN(C(=O)c2ccccc2CCc2ccccc2)CC1,7%,2%,12%,22,?,?
CC1Cc2c([nH]c(=O)n(-c3ccccc3)c2=O)O1 (configuration not stated),-12%,/,-21%,11,1%,-4%
COC(=O)c1ccccc1NS(=O)(=O)c1ccc(NC(C)=O)cc1,2%,4%,1%,-84*,-16%,-3%
CCOCCCn1c(=NC(=O)c2cccnc2)c(C(=O)OCC)cc2c(=O)n3ccccc3nc21,2%,0%,0%,-7,?,?
SMILES,HepG2 tox,TDP1 block,TGFb SMAD3 inh,IL1B secr inh,TDP1 cell noCPT,TDP1 cell CPT
CCN(CCC(=O)O)c1ccc(/C=C/c2ccnc3ccccc23)cc1,-31%,/,99%,/,?,2%
Cc1ccc(C(=O)c2no[n+]([O-])c2C(=O)c2ccc(C)cc2)cc1,-80%,8%,?,-91*,5.8µM*,2.9µM*
Cn1c(SCc2ccccc2)nc(N)c(N=O)c1=O,10µM*,/,?,?,15µM*,?
CCCC(O)(c1ccc(OC)cc1)C(CN1CCOCC1)c1ccc(Cl)cc1 (configuration not stated),-76%,/,?,-16,?,?
CSc1cccc(NC(=O)Cn2c3ncccc3c(=O)n2-c2ccc(C)cc2)c1,-23%,-8%,-4%,/,16µM*,?
CCc1nc2ccc(C(=O)N(CC)CCN(C)C)cn2c1N(C)CCCc1ccccc1,-21%,/,27%,?,?,?
O=C(O)/C=C1\CCCc2ccccc2[C@H]1O,/,8%,/,/,-6%,-11%
COCCNC(=O)c1ccc2c3n(nc2c1)-c1ccccc1CO3,-16%,5%,8%,-27,?,?
OCCN1CCN(C(c2ccc(Cl)cc2Cl)c2sc3nc(-c4ccco4)nn3c2O)CC1 (configuration not stated),-4%,0%,-7%,/,-6%,0%
Cc1cccc(/C=N/NC(=O)c2ccc3c(c2)OCCO3)c1O,/,5%,/,/,/,/
CCOc1ccc(S(=O)(=O)Nc2ccc(C(=O)N3CC(C)OC(C)C3)cc2)cc1 (configuration not stated),-6%,/,?,8,-22%,?
COc1cc(-c2ccc3c(=O)c4ccccc4n(C)c3c2)cc(OC)c1OC,-26%,/,10%,?,12µM*,16µM*
COCCCN=C1NN=C(c2cc(C)n(Cc3ccco3)c2C)CS1,-22%,8%,?,35,0.029µM*,0.65µM*
CC(=O)Nc1ccc(S(=O)(=O)N2CCC(NC(=O)C(Cc3ccc(C)cc3)NC(C)=O)CC2)cc1 (configuration not stated),-11%,0%,-10%,-5,3%,-18%
Cc1ccc(-n2nnnc2SC(C)C(=O)Nc2ccc(Cl)cn2)cc1 (configuration not stated),-4%,4%,-3%,-57*,?,?
CCCC(C)(C)C(=O)Nc1ccc(Cl)cc1,/,18%,/,/,/,/
